In PubChem BioAssay AID2737 (National Center for Advancing Translational Sciences (NCATS), 2010):
Activity calls are given as the source filed them.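 The calls were made as follows: active = compounds inhibiting cruzain with a measured inhibition constant Ki under 100 µM; inactive = the rest.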

Target: Cruzipain (Trypanosoma cruzi) (UniProt P25779)
Assay: Confirmation Competitive Binding Assay for Inhibitors of Cruzain
Settings: recombinant cruzain, Z-FR-AMC fluorogenic cleavage, Ki
Experimental: Cruzain is a cysteine protease from the tropical parasite Trypanosoma cruzi. This assay protocol is for follow-up Ki determination of cruzain inhibitors of interest. Cruzain inhibition was determined using a competitive binding assay. See following references for additional details: Jadhav A, et al. J Med Chem. 2010 Jan 14;53(1):37-51. Mott BT, et al. J Med Chem. 2010 Jan 14;53(1):52-60. Assay Provider: Shoichet, Brian; University of California, San Fancisco Screening Center PI: Austin, C.P. Screening Center: NIH Chemical Genomics Center [NCGC]
Cruzain activity was measured by monitoring the cleavage of the fluorogenic substrate Z-Phe-Arg-aminomethylcoumarin (Z-FR-AMC). All cruzain assays were performed in Sodium Acetate 0.1 M pH 5.5 and in the presence of 5 mM dithiothreitol (DTT). The final concentration of cruzain was 0.4 nM, and the substrate concentration was 2.5 uM (Km = 2 uM), except for Ki determination, when the Z-FR-AMC varied from 0.31 to 20 uM, in two fold increments. Assays were conducted in presence of 0.01% Triton X-100. Assays were followed for five minutes, and activity was calculated based on initial rates. […] Data was analyzed with Prism 4 (GraphPad), and Ki values were determined from Lineweaver-Burk and Dixon plots.

Sequence of Cruzipain (Trypanosoma cruzi) (P25779 123-467 limits assumed): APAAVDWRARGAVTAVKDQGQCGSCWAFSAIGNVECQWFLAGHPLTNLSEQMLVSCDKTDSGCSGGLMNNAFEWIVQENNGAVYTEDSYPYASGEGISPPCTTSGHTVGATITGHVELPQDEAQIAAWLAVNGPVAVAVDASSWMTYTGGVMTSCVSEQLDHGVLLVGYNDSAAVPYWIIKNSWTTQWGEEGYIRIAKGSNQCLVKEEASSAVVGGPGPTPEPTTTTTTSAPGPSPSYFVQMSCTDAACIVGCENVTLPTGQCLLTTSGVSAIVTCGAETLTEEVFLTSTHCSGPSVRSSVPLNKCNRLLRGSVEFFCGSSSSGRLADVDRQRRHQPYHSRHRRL

Row | Structure (SMILES) | Potency
1 | Cc1ccc(C)c(OCCn2c(CCNC(=O)C3CCCCC3)nc3ccccc32)c1 | 2000 nM (active)
2 | O=C(COc1ccccc1Br)NCCc1nc2ccccc2[nH]1 | 2000 nM (active)
